The values that follow come from PubChem BioAssay (EPA / NIEHS).

For orientation: AC50 means the midpoint of the concentration-response curve, whichever way the signal moves.

The structures appear in SMILES notation. Records with an inconclusive call do not appear. Activity calls are given as the source filed them. Rule for the calls: active = hit-call score of the fitted dose curve at least 0.9, where 1 is the maximum; inconclusive = response in the unintended direction; inactive = score below 0.9.

Assay [1] has as its target human Peripheral-type Benzodiazepine Receptor (PBR), TSPO (gene 706) (UniProt P30536). As to the kind of experiment: NVS_MP_hPBR: NovaScreen (NVS) Membrane Protein Assay for human Peripheral-type Benzodiazepine Receptor (PBR) (AID 2283331).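 Note: hits reduce radioligand binding relative to DMSO baseline.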 An outline of the steps: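 Scintillation counts of filter-bound radioligand served as read-out after 1 h chemical dosing of human colonic membrane preparations. Activity was scored as signal loss against DMSO; initial duplicates at 25 uM, confirmatory concentration series afterward.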

Assay [2] has as its target human Androgen Receptor (AR), AR (gene 367) (UniProt P10275). As to the kind of experiment: NVS_NR_hAR: NovaScreen (NVS) Nuclear Receptor Binding Assay for human Androgen Receptor (AR) (AID 2283332). An outline of the steps: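 Radioligand competitive binding, scintillation read-out, in cell-free extract from LnCAP, measured 20 h after dosing. Screened first in duplicate at 25 uM, then concentration series for actives; activity fitted against DMSO.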

For assay [3], the target named is rat Adrenergic Receptor, Beta (Adrb), Non-selective Binding, Adrb1 (gene 24925) (UniProt P18090). As to the kind of experiment: NVS_GPCR_rAdrb_NonSelective: NovaScreen (NVS) G Protein-Coupled Receptor Assay for rat Adrenergic Receptor, Beta (Adrb), Non-selective Binding (AID 2283298). An outline of the steps: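 Non-selective beta-adrenergic radioligand binding in rat cortical membranes, 1 h incubation, filter-based scintillation read-out. Primary screen 25 uM in duplicate; hits retested in concentration-response up to 50 uM, DMSO baseline.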

The nature of assay [4]: NVS_IC_rCaDHPRCh_L: NovaScreen (NVS) Ion Channel Assay for rat Calcium Channel, Type L, Dihydropyridine Site (CaDHPRCh_L) (AID 2283320). An outline of the steps:
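Radioligand binding to dihydropyridine site on rat cortical membranes, filter-based scintillation counting, 1 h after dosing. Screened in duplicate at 25 uM; actives rerun in concentration-response up to 50 uM. Loss of signal versus DMSO baseline.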

Assay [5] deals with Sodium channel protein type 1 subunit alpha (Rattus norvegicus) (UniProt P04774). As to the kind of experiment: NVS_IC_rNaCh_site2: NovaScreen (NVS) Ion Channel Assay for rat Sodium Channel, Site 2 (NaCh) (AID 2283322).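 Note: hit means loss of radioligand binding signal relative to DMSO so AC50 marks displacement.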 An outline of the steps: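 Membranes: rat forebrain. Format: competitive radioligand displacement, filter separation, scintillation readout, 1 h exposure. Primary screen in duplicate at 25 uM; actives retested in concentration series.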

The target in assay [6] is Voltage-gated inwardly rectifying potassium channel KCNH2 (Homo sapiens) (UniProt Q12809). As to the kind of experiment: NVS_IC_hKhERGCh: NovaScreen (NVS) Ion Channel Assay for human Potassium Channel ERG (KhERGCh) (AID 2283333). An outline of the steps:
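Cell-free radioligand competition binding on hERG protein extracted from CHO cells, read by filter-based scintillation counting 0.75 h after dosing. Primary screen at 25 uM in duplicate, actives followed in concentration series. Signal loss fitted versus DMSO.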

Assay [7] deals with rat Adrenergic, Alpha 1A Receptor (Adra1A), Adra1a (gene 29412) (UniProt P43140). As to the kind of experiment: NVS_GPCR_rAdra1A: NovaScreen (NVS) G Protein-Coupled Receptor Assay for rat Adrenergic, Alpha 1A Receptor (Adra1A) (AID 2283296). An outline of the steps:
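Rat cortical membranes pretreated with chlorethyl clonidine; competitive radioligand displacement, 1 h. Filter-based scintillation counting. Primary screen in duplicate at 25 uM, actives followed in concentration series.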

The subject of assay [8] is rat Adrenergic, Alpha 1B Receptor (Adra1B), gene 24173. As to the kind of experiment: NVS_GPCR_rAdra1B: NovaScreen (NVS) G Protein-Coupled Receptor Assay for rat Adrenergic, Alpha 1B Receptor (Adra1B) (AID 2283297). The essentials:
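Rat liver membranes, radioligand displacement with filter-based scintillation detection, 1 h incubation. Primary screen in duplicate at 25 uM; actives retested in concentration series; activity relative to DMSO.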

In assay [9] the target is rat Adrenergic Receptor, Alpha 2 (Adra2), Non-selective Binding, Adra2a (gene 25083) (UniProt P22909). As to the kind of experiment: NVS_GPCR_rAdra2_NonSelective: NovaScreen (NVS) G Protein-Coupled Receptor Assay for rat Adrenergic Receptor, Alpha 2 (Adra2), Non-selective Binding (AID 2283299). An outline of the steps: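 Rat cortical membranes, radioligand competitive displacement read by filter-based scintillation counting 1.25 hours after dosing. Primary screen in duplicate at 25 uM; actives followed up in concentration series.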

Assay [10] deals with rat Histamine Receptor (H3), Hrh3 (gene 85268) (UniProt Q9QYN8). As to the kind of experiment: NVS_GPCR_rH3: NovaScreen (NVS) G Protein-Coupled Receptor Assay for rat Histamine Receptor (H3) (AID 2283303). The essentials:
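Rat forebrain membranes incubated 1 h with compound; radioligand displacement measured by filter-based scintillation counting. Single-concentration duplicates at 25 µM, then concentration-response up to 50 µM, relative to DMSO.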

The target of another assay is Adra2b (gene 24174) (UniProt P19328). As to the kind of experiment: NVS_GPCR_rmAdra2B: NovaScreen (NVS) G Protein-Coupled Receptor Assay for hybird cells Adrenergic, Alpha 2B Receptor (Adra2B) (AID 2283306). An outline of the steps:
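Radioligand filter-binding assay on membrane proteins from neuroglioma/blastoma hybrid cells (rodent), 1 h after dosing; scintillation counting, loss of signal vs DMSO. Primary screen in duplicate at 25 uM, actives then run in concentration series.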

Assay [11] addresses rat Neurokinin-1 Receptor (NK1), Tacr1 (gene 24807) (UniProt P14600). As to the kind of experiment: NVS_GPCR_rNK1: NovaScreen (NVS) G Protein-Coupled Receptor Assay for rat Neurokinin-1 Receptor (NK1) (AID 2283309). The essentials:
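Rat submaxillary gland membranes; radioligand displacement read by filter-based scintillation counting after 1 h. Primary screen in duplicate at 25 uM; actives retested in concentration series; loss of binding fitted versus DMSO.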

For assay [12], the target named is rat Opioid Receptor, Non-selective Sodium (Na+) Binding, Oprm1 (gene 25601) (UniProt P33535). As to the kind of experiment: NVS_GPCR_rOpiate_NonSelectiveNa: NovaScreen (NVS) G Protein-Coupled Receptor Assay for rat Opioid Receptor, Non-selective Sodium (Na+) Binding (AID 2283311). An outline of the steps: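 Rat forebrain membranes, radioligand displacement with filter scintillation counting, 1.5 h incubation. Screened in duplicate at 25 µM; hits then run in concentration-response up to 50 µM; loss of binding fitted versus DMSO.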

Assay [13] has as its target rat Opioid Receptor, Non-selective Binding, Oprm1 (gene 25601) (UniProt P33535). As to the kind of experiment: NVS_GPCR_rOpiate_NonSelective: NovaScreen (NVS) G Protein-Coupled Receptor Assay for rat Opioid Receptor, Non-selective Binding (AID 2283318). An outline of the steps:
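Rat forebrain membranes, cell-free radioligand binding with filter-based scintillation counting, read 1.5 h after dosing. Primary screen in duplicate at 25 uM; actives retested in concentration series. Loss of signal versus DMSO baseline scored.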

In the next assay the test system is NCBI gene 24521. As to the kind of experiment: NVS_IC_rKATPCh: NovaScreen (NVS) Ion Channel Assay for rat Potassium Channel, ATP-Sensitive (KATPCh) (AID 2283319). An outline of the steps:
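Rat cortical membranes; radioligand binding at ATP-sensitive K channel site, filter-based scintillation counting 2 h after dosing. Single-point duplicate screen at 25 uM, hits rerun in concentration-response up to 50 uM; loss of signal versus DMSO.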

Assay [14] deals with rat Gamma-Aminobutyric Acid Type A Receptor, Non-Selective (GABAR-NonSelective), Gabra1 (gene 29705) (UniProt P62813). As to the kind of experiment: NVS_LGIC_rGABAR_NonSelective: NovaScreen (NVS) Ligand-Gated Ion Channel Assay for rat Gamma-Aminobutyric Acid Type A Receptor, Non-Selective (GABAR-NonSelective) (AID 2283326). The essentials: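 Radioligand displacement on rat whole-brain extract, 1 h, filter scintillation readout; signal loss fitted versus DMSO. Primary screen in duplicate at 25 uM; hits (e.g. ≥30% inhibition) retested in concentration-response up to 50 uM.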

Assay [15] addresses rat Neonicotinoid receptor (NNR), Chrna7 (gene 25302) (UniProt Q05941). As to the kind of experiment: NVS_LGIC_rNNR_BungSens: NovaScreen (NVS) Ligand-Gated Ion Channel Assay for rat Neonicotinoid receptor (NNR) (AID 2283315). The essentials: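 Radioligand displacement binding on rat cortical membranes, 2.5 h incubation, filtration and scintillation counting. Loss of specific binding fitted relative to DMSO.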

For assay [16], the target named is rat Vasopressin 1 Receptor (V1), Avpr1a (gene 25107) (UniProt P30560). As to the kind of experiment: NVS_GPCR_rV1: NovaScreen (NVS) G Protein-Coupled Receptor Assay for rat Vasopressin 1 Receptor (V1) (AID 2283316). An outline of the steps: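 Radioligand binding on rat liver membranes, 1.5 h incubation, filter-based scintillation counting. Single 25 uM screen in duplicate; chemicals meeting threshold (e.g. 30% inhibition) run in concentration-response up to 50 uM.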

Sequence of human Peripheral-type Benzodiazepine Receptor (PBR), TSPO (gene 706) (P30536 whole entry, looked up): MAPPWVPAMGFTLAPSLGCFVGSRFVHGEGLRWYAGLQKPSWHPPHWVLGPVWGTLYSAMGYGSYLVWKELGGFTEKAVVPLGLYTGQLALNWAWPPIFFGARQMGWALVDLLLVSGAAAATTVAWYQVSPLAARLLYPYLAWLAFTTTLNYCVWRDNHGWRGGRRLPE
Sequence of rat Adrenergic Receptor, Alpha 2 (Adra2), Non-selective Binding, Adra2a (gene 25083) (P22909 whole entry, looked up): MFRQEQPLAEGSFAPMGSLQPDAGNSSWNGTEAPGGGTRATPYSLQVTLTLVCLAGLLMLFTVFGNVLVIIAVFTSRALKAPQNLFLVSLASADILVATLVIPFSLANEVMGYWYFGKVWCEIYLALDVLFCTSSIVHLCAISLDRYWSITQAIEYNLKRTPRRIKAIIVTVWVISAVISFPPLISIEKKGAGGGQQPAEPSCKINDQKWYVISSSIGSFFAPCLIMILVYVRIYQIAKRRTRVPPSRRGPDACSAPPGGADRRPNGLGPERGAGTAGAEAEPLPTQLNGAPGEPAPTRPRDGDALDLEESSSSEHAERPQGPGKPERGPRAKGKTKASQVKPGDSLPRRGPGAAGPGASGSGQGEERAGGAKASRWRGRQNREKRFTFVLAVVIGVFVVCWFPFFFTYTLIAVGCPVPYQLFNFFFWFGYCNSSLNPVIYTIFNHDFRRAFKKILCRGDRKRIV
Sequence of Adra2b (gene 24174) (P19328 whole entry, looked up): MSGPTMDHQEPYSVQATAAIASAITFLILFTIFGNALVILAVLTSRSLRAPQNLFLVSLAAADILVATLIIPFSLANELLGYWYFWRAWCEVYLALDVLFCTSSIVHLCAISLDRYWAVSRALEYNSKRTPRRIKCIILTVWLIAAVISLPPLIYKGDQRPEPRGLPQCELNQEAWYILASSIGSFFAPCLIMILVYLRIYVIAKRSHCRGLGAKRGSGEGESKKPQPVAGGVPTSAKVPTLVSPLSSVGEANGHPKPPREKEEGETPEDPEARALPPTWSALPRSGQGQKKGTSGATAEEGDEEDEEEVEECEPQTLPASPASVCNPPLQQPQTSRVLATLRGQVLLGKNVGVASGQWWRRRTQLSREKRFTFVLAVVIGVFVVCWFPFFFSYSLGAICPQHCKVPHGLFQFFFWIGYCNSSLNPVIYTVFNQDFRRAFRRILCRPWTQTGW
Sequence of rat Histamine Receptor (H3), Hrh3 (gene 85268) (Q9QYN8 whole entry, looked up): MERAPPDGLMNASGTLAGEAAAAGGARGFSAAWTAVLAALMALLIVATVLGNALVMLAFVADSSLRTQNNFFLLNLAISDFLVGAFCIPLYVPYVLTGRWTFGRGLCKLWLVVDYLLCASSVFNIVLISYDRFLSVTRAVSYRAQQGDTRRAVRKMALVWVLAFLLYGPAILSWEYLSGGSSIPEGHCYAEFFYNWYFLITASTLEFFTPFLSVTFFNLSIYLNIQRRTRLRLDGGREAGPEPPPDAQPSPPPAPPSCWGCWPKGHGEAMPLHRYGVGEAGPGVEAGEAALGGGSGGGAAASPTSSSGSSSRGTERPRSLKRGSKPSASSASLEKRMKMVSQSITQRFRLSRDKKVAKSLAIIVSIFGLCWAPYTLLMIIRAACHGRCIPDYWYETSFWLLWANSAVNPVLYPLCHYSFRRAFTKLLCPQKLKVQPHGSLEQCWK
Sequence of human Androgen Receptor (AR), AR (gene 367) (P10275 whole entry, looked up): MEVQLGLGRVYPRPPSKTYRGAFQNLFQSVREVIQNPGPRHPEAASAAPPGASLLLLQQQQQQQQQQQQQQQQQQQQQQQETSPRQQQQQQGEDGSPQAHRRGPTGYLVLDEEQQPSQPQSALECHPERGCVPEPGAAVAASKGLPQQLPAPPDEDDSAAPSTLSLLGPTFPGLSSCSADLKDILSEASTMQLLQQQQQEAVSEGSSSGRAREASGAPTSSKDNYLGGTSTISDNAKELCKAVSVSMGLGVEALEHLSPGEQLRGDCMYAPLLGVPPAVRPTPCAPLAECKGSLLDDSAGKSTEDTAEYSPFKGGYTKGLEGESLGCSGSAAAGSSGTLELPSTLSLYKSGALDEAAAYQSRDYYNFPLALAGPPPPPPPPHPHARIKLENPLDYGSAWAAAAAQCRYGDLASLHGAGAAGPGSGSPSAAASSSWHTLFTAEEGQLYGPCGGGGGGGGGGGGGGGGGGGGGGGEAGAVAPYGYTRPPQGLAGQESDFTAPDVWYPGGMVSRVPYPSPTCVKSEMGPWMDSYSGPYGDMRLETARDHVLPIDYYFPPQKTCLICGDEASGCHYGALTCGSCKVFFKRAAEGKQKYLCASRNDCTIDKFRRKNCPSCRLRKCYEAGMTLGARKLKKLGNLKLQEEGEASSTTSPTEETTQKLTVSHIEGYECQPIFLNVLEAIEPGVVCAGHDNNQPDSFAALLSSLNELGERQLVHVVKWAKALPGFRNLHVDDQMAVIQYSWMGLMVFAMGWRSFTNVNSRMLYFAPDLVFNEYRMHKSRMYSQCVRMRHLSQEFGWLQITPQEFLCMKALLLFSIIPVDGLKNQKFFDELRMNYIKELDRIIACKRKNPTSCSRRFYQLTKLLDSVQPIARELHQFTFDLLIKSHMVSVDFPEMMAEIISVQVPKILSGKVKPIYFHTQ
Sequence of rat Opioid Receptor, Non-selective Binding, Oprm1 (gene 25601) (P33535 whole entry, looked up): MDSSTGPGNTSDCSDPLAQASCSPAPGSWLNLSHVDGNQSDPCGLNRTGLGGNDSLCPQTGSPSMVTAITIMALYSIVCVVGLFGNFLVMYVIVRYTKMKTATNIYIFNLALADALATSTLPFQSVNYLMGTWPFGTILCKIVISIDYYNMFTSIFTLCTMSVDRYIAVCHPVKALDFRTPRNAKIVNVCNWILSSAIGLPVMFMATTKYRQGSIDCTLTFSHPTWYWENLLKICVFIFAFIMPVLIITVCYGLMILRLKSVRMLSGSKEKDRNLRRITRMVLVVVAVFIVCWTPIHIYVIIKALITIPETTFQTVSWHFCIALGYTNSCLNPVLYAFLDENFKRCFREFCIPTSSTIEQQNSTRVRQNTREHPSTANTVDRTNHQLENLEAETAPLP
Sequence of rat Opioid Receptor, Non-selective Sodium (Na+) Binding, Oprm1 (gene 25601) (P33535 whole entry, looked up): as above
Sequence of Voltage-gated inwardly rectifying potassium channel KCNH2 (Homo sapiens) (Q12809 whole entry, looked up): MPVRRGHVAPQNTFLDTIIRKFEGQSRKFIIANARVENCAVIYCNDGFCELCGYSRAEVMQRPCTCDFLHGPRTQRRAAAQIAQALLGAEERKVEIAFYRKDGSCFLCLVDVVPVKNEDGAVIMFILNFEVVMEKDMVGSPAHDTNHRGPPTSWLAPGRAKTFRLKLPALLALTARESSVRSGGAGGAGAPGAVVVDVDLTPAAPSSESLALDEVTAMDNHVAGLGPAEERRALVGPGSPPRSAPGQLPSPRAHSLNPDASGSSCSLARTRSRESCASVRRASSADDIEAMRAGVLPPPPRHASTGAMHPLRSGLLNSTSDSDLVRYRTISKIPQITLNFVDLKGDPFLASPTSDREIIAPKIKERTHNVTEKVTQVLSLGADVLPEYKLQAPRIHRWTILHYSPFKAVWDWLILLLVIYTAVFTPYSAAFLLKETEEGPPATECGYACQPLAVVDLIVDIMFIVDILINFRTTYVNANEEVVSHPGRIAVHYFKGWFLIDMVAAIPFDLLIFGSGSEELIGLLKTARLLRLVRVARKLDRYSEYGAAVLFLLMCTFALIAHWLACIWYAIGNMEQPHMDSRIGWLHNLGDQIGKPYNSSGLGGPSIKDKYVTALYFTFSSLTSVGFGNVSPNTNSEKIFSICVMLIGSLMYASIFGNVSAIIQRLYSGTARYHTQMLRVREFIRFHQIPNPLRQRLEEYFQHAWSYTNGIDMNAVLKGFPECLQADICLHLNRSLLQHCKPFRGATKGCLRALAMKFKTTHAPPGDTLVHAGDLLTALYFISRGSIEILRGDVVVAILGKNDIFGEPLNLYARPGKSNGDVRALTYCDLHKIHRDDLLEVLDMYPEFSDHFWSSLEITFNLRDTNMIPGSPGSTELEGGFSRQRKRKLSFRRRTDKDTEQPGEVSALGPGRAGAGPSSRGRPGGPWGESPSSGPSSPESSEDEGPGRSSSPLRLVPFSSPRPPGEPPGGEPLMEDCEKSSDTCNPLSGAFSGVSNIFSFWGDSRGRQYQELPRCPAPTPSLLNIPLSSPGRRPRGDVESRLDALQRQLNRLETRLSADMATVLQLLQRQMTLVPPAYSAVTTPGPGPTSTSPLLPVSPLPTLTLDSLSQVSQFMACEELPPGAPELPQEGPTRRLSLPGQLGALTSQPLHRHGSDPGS
Sequence of rat Gamma-Aminobutyric Acid Type A Receptor, Non-Selective (GABAR-NonSelective), Gabra1 (gene 29705) (P62813 whole entry, looked up): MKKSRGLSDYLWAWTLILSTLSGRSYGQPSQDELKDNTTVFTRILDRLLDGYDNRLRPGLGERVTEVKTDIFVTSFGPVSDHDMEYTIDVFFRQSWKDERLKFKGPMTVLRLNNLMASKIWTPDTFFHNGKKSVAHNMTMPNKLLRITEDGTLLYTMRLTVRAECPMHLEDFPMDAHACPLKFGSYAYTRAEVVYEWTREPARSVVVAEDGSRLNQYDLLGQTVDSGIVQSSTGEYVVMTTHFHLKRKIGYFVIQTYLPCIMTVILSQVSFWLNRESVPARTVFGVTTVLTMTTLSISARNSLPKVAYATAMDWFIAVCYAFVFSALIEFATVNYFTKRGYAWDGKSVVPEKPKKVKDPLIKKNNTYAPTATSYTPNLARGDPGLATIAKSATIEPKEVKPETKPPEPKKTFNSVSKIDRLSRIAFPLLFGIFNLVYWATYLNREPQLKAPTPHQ

Take `O=C(NCc1ncc(C(F)(F)F)cc1Cl)c1c(Cl)cccc1Cl`: the AC50 in [1] was 0.00396 µM (active).

`CC(C)c1c(C(=O)Nc2ccccc2)c(-c2ccccc2)c(-c2ccc(F)cc2)n1CC[C@@H](O)C[C@@H](O)CC(=O)O`: in assay [1], the AC50 is 11.2 µM (active).

As to `CC(C)[C@@H]1CC[C@@H](C)C[C@H]1O`, the half-maximal activity concentration (AC50) in assay [2] was 13.1 µM (active).

As to `O=C(CCCN1CCC(O)(c2ccc(Cl)cc2)CC1)c1ccc(F)cc1`, the AC50 in assay [3] is 18.2 µM (active); in assay [4] it was 3.15 µM (active); in assay [5] it was 0.376 µM (active). Besides, in assay [6], the result was inactive.

Turning to `N=C(N)c1ccc(OCCCCCOc2ccc(C(=N)N)cc2)cc1`, the AC50 in assay [7] was 1.32 µM (active); in assay [8] it was 1.06 µM (active); in assay [9] it was 3.49 µM (active); in [10], 0.362 µM (active); with Adra2b (gene 24174), 9.06 µM (active); in [12] it was 18.4 µM (active). Moreover, the AC50 in assay [13] was 5.6 µM (active); in assay [5], 16.1 µM (active). Besides, the result (in [11]; in the assay on NCBI gene 24521; in assay [14]) was inactive.

With `CN(C)CCOC(c1ccccc1)c1ccccc1`, the AC50 is 9.65 µM (active) in [8]; 8.43 µM (active) in [9]; 3.12 µM (active) with Adra2b (gene 24174); 7 µM (active) in assay [13]; 3.25 µM (active) in assay [5]. Also, the compound was called inactive in assay [10] and in [12].

In the case of `CCOC(=O)CN[C@@H](C(=O)N1CC[C@H]1C(=O)NCc1ccc(/C(N)=N/O)cc1)C1CCCCC1`, the AC50 in [5] is 0.00287 µM (active); in [1] it was 1.25 µM (active).

Regarding `COC1=CC(=O)C[C@@H](C)[C@]12Oc1c(Cl)c(OC)cc(OC)c1C2=O`, the AC50 in assay [9] was 3.69 µM (active).

As to `C=CC(=O)OCCN(CC)CC`, in assay [5], the outcome was inactive.

As to `CC1CNCC(C)O1` (configuration not stated), the AC50 in assay [15] is 25 µM (active).

Consider `CC(C)(c1ccc(Oc2ccc(N)cc2)cc1)c1ccc(Oc2ccc(N)cc2)cc1`, for which the AC50 in assay [2] is 9 µM (active).

Regarding `CS(=O)(=O)c1ccc([C@@H](CC2CCCC2)C(=O)Nc2cnccn2)cc1Cl`, the call in assay [16] was inactive.
